Assay results from PubChem BioAssay.
Unmarked numbers belong to inactive results. Activity calls are given as the source filed them. Rule as the data show it: active = inhibition above about 25%; inactive = the rest.

experiment: VP16 transactivation inhibitors, counter-screen for SRC1 inhibitor project, cell-based, luminescence, high throughput (AID 588824); conditions: cell-based VP16 transactivation luciferase luminescence; at 3.6 µM; hits give high values

| Compound | inhibition |
| --- | --- |
| C[n+]1c2n(c3ccccc31)N=C(c1ccccc1)CS2 | 35.1% (active) |
| CC(=O)Nc1ccc(S(=O)(=O)c2ccnc3cc(Cl)ccc23)cc1 | 39.2% (active) |
| CC(C)c1ccc(-c2csc(NC(=O)c3cccs3)c2C(=O)O)cc1 | 33.9% (active) |
| COc1cc(-c2cc3nc4ccccc4n3c(N)c2C#N)cc(OC)c1OC | -12.8% |
| CC(C)(C)c1ccc(/C=C2\SC(=O)N(CCNC(=O)c3cccc(S(=O)(=O)N4CCOCC4)c3)C2=O)cc1 | -59.9% |
| c1ccc2c(-c3cncc4ccccc34)cncc2c1 | 28% (active) |
| COc1cc(OC)c2nc(C)c3c(c2c1)N(c1ccc(O)cc1)CC3 | 30.1% (active) |
| CCOC(=O)C(=Cc1cc(=O)c(OC)co1)C(=O)OCC | 53.4% (active) |
| O=C(c1ccncc1)N(Cc1cc2ccccc2[nH]c1=O)C1CCCCC1 | 23.1% |
| O=C(CCCOc1ccc(Cl)cc1Cl)N/N=C/c1ccccc1O | 15.2% |
| O=C(N/N=C/c1ccc(O)cc1O)/C(=C/c1ccccc1)CCO | 24% |
| NC(=S)N/N=C1\CCSc2ccc(Cl)cc21 | 16.1% |
| CCC(=O)Nc1cc2nn(-c3ccc(C)cc3)nc2cc1C | -68% |
| O=C(COc1ccccc1O)NNc1ccccc1 | 29.2% (active) |
| O=C(N/N=C/c1ccccc1O)/C(=C/c1ccccc1)CCO | 19.2% |
| CC(C)n1cc(/C=C/c2cc[n+](C)cc2)c2ccccc21 | 30.3% (active) |
| Cc1nn(-c2ccccc2)c(Cl)c1C(=O)N1CCN(c2ncnc3c2cnn3-c2ccccc2)CC1 | 44.9% (active) |
| OCCNc1c2ccccc2nc2ccccc12 | 42.2% (active) |
| Cc1nc2ccc(NC(=O)c3ccc(Cl)c(S(=O)(=O)N(C)c4ccccc4)c3)cc2s1 | 33.7% (active) |
| O=C1C(F)=CC(COC(c2ccccc2)(c2ccccc2)c2ccccc2)OC1n1cc(F)c(=O)[nH]c1=O (stereo not given) | 62.1% (active) |

| Compound | inhibition |
| --- | --- |
| Nc1ncnc(NCc2ccc(F)cc2)c1[N+](=O)[O-] | 29.9% (active) |
| O=C(NC(=O)N1CCN(c2cccc(Cl)c2)CC1)c1ccccc1 | 41.2% (active) |
| Cc1c(-c2ccccc2)oc2c(C(=O)N3CCN(c4ccc([N+](=O)[O-])cc4)CC3)cccc2c1=O | 27.3% (active) |
| COc1ccc(Nc2nc(N3CCCC3)nc3ccccc23)c(OC)c1 | 33.2% (active) |
| O=C(Nc1nc(-c2ccc(S(=O)(=O)N3CCCC3)cc2)cs1)C1COc2ccccc2O1 (stereo not given) | -2.78% |
| COC(=O)c1cc2c(n1S(=O)(=O)c1ccc(C)cc1)C(=O)C(=O)c1[nH]cc(C(=O)OCc3ccccc3)c1-2 | 93.2% (active) |
| NNC(=O)C(=O)Nc1ccc(O)cc1 | -2.23% |
| CCN(CC)S(=O)(=O)c1ccc(/C=C/C(=O)Nc2ccc(F)c(F)c2F)cc1 | 28.7% (active) |
| O=C(CCSc1nc2ccccc2s1)N/N=C/c1c(O)ccc2ccccc12 | 32% (active) |
| CCCOc1ccc(/C=N/Nc2ccccc2[N+](=O)[O-])c(O)c1 | -39.9% |
| O=C(N/N=C/c1cc(Br)ccc1O)c1ccncc1 | 39.9% (active) |
| O=C1CC(c2ccc3c(c2)OCO3)Sc2nc3ccccc3n21 (stereo not given) | -73.2% |
| Cc1cc(=O)[nH]c(Nc2cccc(Br)c2)n1 | 24.4% |
| CN(CC1CCCO1)S(=O)(=O)c1ccc(C(=O)Nc2nc3cc4c(cc3s2)OCO4)cc1 (stereo not given) | 39.8% (active) |
| O=C(CSC1=NCCS1)Nc1ccnc2ccccc12 | 37.9% (active) |
| Cc1ccc(NC(=O)CCC(=O)N/N=C/c2ccc(O)cc2O)cc1 | 15.4% |
| COc1ccc(C(=O)N/N=C/c2cc(Br)ccc2O)cc1OC | 42.5% (active) |
| Nc1nc(=O)n(C2OC(CO)C(O)C2O)cc1F (stereo not given) | 38.9% (active) |
| O=C(Nc1ccc(Cn2cccn2)cc1)c1ccc(COc2cccc(Br)c2)cc1 | 30.4% (active) |
| Cc1ccc(C2CC(C(F)(F)F)n3nc(C(=O)NCc4c(C)nn(C)c4C)c(Cl)c3N2)cc1 (stereo not given) | 10.9% |
